In all, about 48,000 compounds went through this assay and about 13,000 (27%) showed an effect of 50% or more. The list shows a part of the results.
What follows are compounds tested on Wolbachia pipientis (assay: Anti-Wolbachia Cell-Based Screen). Conditions: 5 µM.
Format: functional
Parameters: scale not given: in the data most compounds retested in dose-response had high values

Structure (SMILES)	Percent Effect [%]
Cc1nn(C)c(C)c1-c1cnc(CC2CCNC2)cn1 (centres undefined)	90.84
CCn1cc(CN2CCCN(C(=O)c3ccc(C)o3)CC2)cn1	126.6
C[C@@H]1CN(C(=O)C2(N3CCCCC3)Cc3ccccc3C2)C[C@H](C)O1	1.52
CCN1CC(NC(=O)Nc2nc(C)n(C(C)C)n2)CC1=O (centres undefined)	-13.6
O=C(NCCNc1ncccn1)NCCSC(F)(F)F	-9.16
O=C1NC2(CCN(C(=O)Cc3ccsc3)CC2)CC1c1ccccc1 (centres undefined)	6.926
Cc1nn(C)c(N(C)C)c1CNCc1cccc(Cl)c1	10.47
CC(C)(C)[S+]([O-])CCNC(=O)c1csc(NC2CC2)n1 (centres undefined)	7.627
Cc1cc(C)c(CNC(=O)N(C)CC2CCCCO2)c(=O)[nH]1 (centres undefined)	-5.607
Cc1ccc(NCCCNC(=O)NCc2c(C)cc(C)[nH]c2=O)nc1	7.392
COCCN1CCC(c2cncc(N(C)C)n2)CC1	88.64
CC[C@@H](C)[C@@H](N)C(=O)Nc1cccc(-c2cnc(N(C)CCO)nc2)c1	118.1
O=C(NCCN1CCCC1)c1cc2c(s1)CCN2C(=O)c1ccccc1	91.37
CCc1nccn1C1CCCN(C(=O)c2ccc(C(=O)NC)nc2)C1 (centres undefined)	-5.671
Cc1ccc(N2CC3(CCN(Cc4nccn4C)C3)CC2=O)s1.O=C(O)C(F)(F)F (centres undefined)	20.39
Cc1cc2c(o1)CC(C)(C)CC2NC(=O)CNC(=O)C1CC1 (centres undefined)	15.35
O=S(=O)(Nc1ccc(N2CCOCC2)cn1)c1ccc(F)cc1	-10.45
CN(CC(=O)N(C)C1CCCCC1)Cc1nc2c(cnn2C)c(=O)[nH]1	2.622
Cc1ccccc1C(CNc1ncnc2c1CCNCC2)N(C)C (centres undefined)	105.5
CCn1ccc(-c2cc(NCCCOc3cccc(C)c3)nc(C)n2)n1	179.6
CCn1nc(C)cc1C(=O)N1CCOc2ccc(OC)cc21	4.6
Cc1nc2cc(C(=O)N(CCC#N)CCC#N)ccc2n1C	-0.9305
CNC(=O)c1[nH]nc2c1CN(c1cc(C3CCCNC3)nc(C)n1)CC2 (centres undefined)	-2.336
CC(C)(C)c1ncc(C(=O)NCCNC(=O)c2cccs2)s1	110.8
Cc1cnc(N2CCc3c(c(COc4cncnc4)nn3C)C2)nc1	94.36
CC(C)CNC(=O)c1cc(C2CC2)nc2onc(C3CCNCC3)c12	97.28
Cc1ccc(F)cc1-c1ccc(N)nc1	-13.87

Structure (SMILES)	Percent Effect [%]
CC(=O)N(C)CC(=O)NCC1(c2cccc(C)c2)CCCC1	-4.333
CC(C)c1ocnc1C(=O)NC1(c2cccc(F)c2)CCOCC1	-15.1
COCCCNS(=O)(=O)c1cc(Br)sc1C	2.901
CN(Cc1ccco1)[C@@H]1CN(Cc2ccc(F)cc2)[C@@H]2CCCO[C@H]12.O=C(O)C(F)(F)F.O=C(O)C(F)(F)F	1.532
CCn1c(C2CCCN(C(=O)c3ccc[nH]3)C2)nn(CCN(C)C)c1=O (centres undefined)	-8.209
CC1=Nc2c(c(=O)[nH]n2C2CCCC2)C(c2cccnc2)S1 (centres undefined)	106.9
OCC(O)CSCc1ccc(F)cc1Cl (centres undefined)	-2.217
Cc1cc(F)ccc1S(=O)(=O)NCc1cccc(C(=O)N2CCCC2)c1	0.7357
CNC(=O)[C@@H]1C[C@H]2CN(Cc3ccc(C)o3)C[C@H]2N1C(C)=O	14.16
CCc1noc(C(C)N2CCC(C(=O)Nc3cnn(CC)c3)CC2)n1 (centres undefined)	11.99
O=C(CCNc1ncccn1)NCCc1ccn(-c2ccccc2)n1	0.9035
O=C(NCCNc1cnccn1)N1CCc2ccccc2C1	3.9
Cc1cc(C)c2c(N(C)CC3COCCO3)ncnc2n1 (centres undefined)	-3.038
CC(=O)N1CCCC(c2ccc3sc(N)nc3n2)C1 (centres undefined)	125
CC(C)C(=O)N1CCC(Cc2nccnc2Nc2ccccn2)CC1	100.8
NC(=O)NCC(=O)N1CCC(c2cc(-c3ccccc3Cl)n[nH]2)CC1	9.084
CCN(Cc1nc2c(cnn2C)c(=O)[nH]1)Cc1ccccc1C	-3.933
CCc1cc(O)n2nc(C3CCN(C(=O)c4ccncc4)CC3)cc2n1	121.2
COc1ccc(C)cc1-n1cnnc1CC1CCNCC1	5.267
O=C(CCc1ccc(Cl)s1)N1CCCC(n2cncn2)C1 (centres undefined)	2.271
CNS(=O)(=O)CCCN1CCCC1c1noc(C2CC2)n1 (centres undefined)	-1.215
Nc1ccnc(N2CCC(Cc3ccccc3Cl)(C(=O)O)CC2)n1	5.255
CC(C)C1CN(S(=O)(=O)c2ccc(C#N)cc2)CCS1 (centres undefined)	-10.5
CCOC(=O)CN1CCC2(CC1)CC(=O)c1ccc3ccccc3c1O2	117.9
CC(C)C1CN(C(=O)c2ccccc2)CCS1 (centres undefined)	-3.784
CCN1CCC(NC(=O)NC2CCOc3ccc(Br)cc32)CC1 (centres undefined)	-7.217
Cn1cc(CN2CCOCC3(C2)CN(c2ccccc2)C(=O)CO3)cn1.O=C(O)C(F)(F)F (centres undefined)	-5.421

From ChEMBL document CHEMBL3988442, “University of Dundee, Small-Polar-MMV Screening Library” (2021)
